High-throughput results from PubChem.
HepG2 viability: kills HepG2 cells in TGF-b inhibitor counter-screen | Potency, µM (titrated, usually from 46.1 µM), inactives show at the top dose activity change, negative = cytotoxicity, most hits filed as cytotoxic | AID 588856 | hit rate 0.76% among 410,000 | HepG2 CAGA-GFP viability, ATP luminescence, 18 h; further: potency means the concentration at half of the fitted maximal effect
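HepG2 CAGA-GFP cells (1000/well, DMEM with 1% FBS) received compound, then TGF-beta at 500 pg/mL final, and were incubated 18 hours at 37 degrees C. Viability was read by CellTiter-Glo luminescence. Media-only wells were set as complete cell-killing and DMSO as no toxicity.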
TGFb SMAD3 inh: blocks TGF-b signaling. HepG2 CAGA-GFP TGF-b/SMAD3 reporter, GFP fluorescence, 18 h; TGF-beta stimulated, 500 pg/mL final. Potency, µM (titrated, usually from 46.1 µM), inactives show at the top dose activity, negative = inhibition, hits mostly inhibitors. hit rate 1.2% among 410,000. AID 588855; further: potency means the concentration at half of the fitted maximal effect; on the % scale 0 is the no-effect control and ±100 the full control effect; nearly all actives have a fitted effect of over 65% in size
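Smad-responsive CAGA-GFP expression was quantified in HEPG2 cells exposed to compounds and 500 pg/mL final TGF-beta for 18 h at 37 degrees C; unstimulated wells defined full inhibition.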
DT40 TDP1 no CPT: qHTS for Inhibitors of human tyrosyl-DNA phosphodiesterase 1 (TDP1): qHTS in cells in absence of CPT | DT40 Tdp1-/- hTDP1 cells, no CPT, ATP luminescence, 48 h | Potency, µM (series often up to 46.2 µM), inactives show top-dose activity change, negative = growth inhibition, usual class: inhibitors | hit rate 15% among 420,000 | AID 686978, 2013; further: potency means the concentration at half of the fitted maximal effect; on the % scale 0 is the no-effect control and ±100 the full control effect; nearly all actives have a fitted effect of over 55% in size
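Chicken DT40 Tdp1-/- cells complemented with human TDP1, screened without camptothecin (DMSO vehicle only), 400 cells/well. Compounds pin-transferred, cells incubated at 37 °C for at least 48 hr. Growth read as ATP-dependent luminescence (CellTiter-Glo, 30 min at RT).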
IL1B secr inh: blocks inflammasome-driven IL-1 beta release. THP-1 LPS/ATP IL-1B secretion, AlphaLISA, 16 h; stronger effect = lower value. activity change, % at 57.5 µM. hit rate 4.7% among 360,000. AID 743279; in the data active means activity change below about -50%; inconclusive means mostly about -30% to -49%; further: on the % scale 0 is the no-effect control and ±100 the full control effect
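Secreted IL-1B measured by AlphaLISA bead assay after 16 h compound exposure of THP-1 cells; compounds (final up to 57.5 uM) added 1 h before LPS (250 ng/mL) and ATP (1.25 mM) stimulation; lower signal means less secretion.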
DT40 TDP1 CPT: DT40-hTDP1 cell growth loss with CPT. chicken DT40 Tdp1-/-;hTDP1 cells + 20 nM CPT, ATP luminescence, 48 h. Potency, µM (top dose mostly 46.2 µM), inactives show top-dose activity change, negative = growth inhibition, hits mostly inhibitors. hit rate 12% among 420,000. AID 686979; further: potency means the concentration at half of the fitted maximal effect; on the % scale 0 is the no-effect control and ±100 the full control effect; nearly all actives have a fitted effect of over 55% in size
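Cell growth measured by CellTiter-Glo luminescence after a minimum 48 h, 37 C compound exposure with 20 nM CPT in Tdp1-knockout DT40 cells stably expressing hTDP1, seeded 400/well; qHTS titration format.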
S-ASM inh: inhibitors of human secretory acid sphingomyelinase | P17405 | placental ASM, HMU-PC fluorogenic substrate, 60 min | Potency, µM (top dose mostly 57.5 µM), without a hit: at the highest dose activity change, negative = inhibition, most hits filed as inhibitors | hit rate 0.006% among 340,000 | AID 504937; further: potency means the concentration at half of the fitted maximal effect
Target sequence (P17405 47-631 limits assumed): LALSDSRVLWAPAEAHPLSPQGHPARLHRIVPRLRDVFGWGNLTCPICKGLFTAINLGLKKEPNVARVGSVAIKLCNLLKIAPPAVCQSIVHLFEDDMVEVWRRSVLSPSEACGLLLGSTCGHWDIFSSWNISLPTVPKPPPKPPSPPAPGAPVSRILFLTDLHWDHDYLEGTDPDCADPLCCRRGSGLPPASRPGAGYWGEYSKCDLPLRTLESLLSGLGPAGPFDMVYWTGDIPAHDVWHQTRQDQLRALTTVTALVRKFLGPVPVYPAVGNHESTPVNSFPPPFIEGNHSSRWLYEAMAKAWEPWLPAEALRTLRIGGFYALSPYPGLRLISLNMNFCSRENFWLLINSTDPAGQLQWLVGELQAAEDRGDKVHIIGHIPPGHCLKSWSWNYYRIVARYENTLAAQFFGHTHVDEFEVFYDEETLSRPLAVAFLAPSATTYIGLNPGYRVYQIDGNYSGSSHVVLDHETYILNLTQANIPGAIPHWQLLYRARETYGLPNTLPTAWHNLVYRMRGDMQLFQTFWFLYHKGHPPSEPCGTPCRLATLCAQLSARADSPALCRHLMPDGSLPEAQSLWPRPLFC
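Human placenta-derived ASM enzyme was preincubated with compound for 10 minutes at room temperature, then given fluorogenic substrate HMU-PC0 (9 uM final) for 60 minutes at 37 °C; a pH 10 stop preceded fluorescence reading at Ex 386/Em 447 nm.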
* = called active by the depositor; i = inactive; ? = inconclusive; / = no result given; [ ] = another dose, or the depositor's remark. A selection: hits, their analogues and other compounds. The true share with any hit is near 19%. Unless noted, the call rests on the fitted dose curve; in most records, active means well fitted curve in the direction sought with a large enough effect; inconclusive means small, poorly fitted or top-dose-only effect, or another doubt; inactive means no such curve, though single readings can be large; an effect the other way counts as inactive or inconclusive.

SMILES	HepG2 viability	TGFb SMAD3 inh	DT40 TDP1 no CPT	IL1B secr inh	DT40 TDP1 CPT	S-ASM inh
CN(C)S(=O)(=O)c1cccc(C(=O)OCC(=O)Nc2sccc2C(N)=O)c1	-2%	4%	21µM*	-17	15µM*	-8%
CSCC[C@H](NC(=O)OC(C)(C)C)C(=O)N/N=C/c1ccc2nccnc2c1	0%	6%	12µM*	19	?	6%
O=C(Nc1ccc(Br)cc1)C1CCCC1	-1%	2%	-11%	-4	-10%	-1%
CCSc1nc2c(c(=O)[nH]c(=O)n2C)n1CC(O)COc1ccccc1C (stereo unspecified)	-12%	?	?	42	15µM*	0%
O=C(Nc1nccs1)c1ccc(CSc2nnnn2-c2ccccc2)cc1	-25%	-5%	-59%	?	13µM*	?
CCCCn1cnc2c(SCc3ccc(Br)cc3)nc(N)nc21	-23%	18%	?	-84*	?	-10%
Cc1ccc(NC(c2cccc(Cl)c2)c2nnc(-c3ccccc3)o2)cc1F (stereo unspecified)	-41%	?	?	/	?	/
Cc1ccc(N(CC(=O)Nc2ccc(-c3nc4ccc(C)cc4s3)cc2)S(C)(=O)=O)cc1	-1%	?	-11%	4	-27%	51%
COCCNC(=O)C(c1ccccc1)N(CCOC)C(=O)Cn1nnc2ccccc21 (stereo unspecified)	-5%	-6%	-12%	28	-7%	7%
O=C(CC(=O)Nc1cccc(Cl)c1)N/N=C\c1ccccc1	-10%	-6%	0.29µM*	-28	?	-1%
CCOC(=O)CSc1ncc(OC)c(Sc2ccc(OC)cc2)n1	0%	-4%	-15%	18	-13%	-3%
CCN1CCC(N(Cc2ccc3c(c2)OCO3)C(=O)Nc2cc(Cl)ccc2C(=O)OC)CC1	-108%	?	7.3µM*	/	13µM*	/
CCCCOC(=O)c1ccc(NC(=S)NC(=O)c2c(Cl)cnn2C)cc1	-7%	-11%	16µM*	1	23µM*	-2%
CCN(CC)c1ccc(C(=O)OCC(=O)NC2CCCCC2C)cc1 (stereo unspecified)	12%	-10%	15µM*	33	21µM*	1%
NS(=O)(=O)c1ccc(NS(=O)(=O)c2ccc(C3CNC(=O)C3)cc2)cc1 (stereo unspecified)	-2%	?	-23%	-8	-18%	4%
Cc1coc2cc3oc(=O)c(CCC(=O)N4C[C@H]5C[C@@H](C4)c4cccc(=O)n4C5)c(C)c3cc12	1%	1%	?	-13	-25%	20%
O=C(Nc1nnc(-c2ccco2)o1)c1ccc(S(=O)(=O)N2CCCC2)cc1	-48%	-20%	?	50	?	2%
CSC(=NC#N)N1CCN(c2cccc(Cl)c2)CC1	2%	7%	?	0	-5%	-3%
CCOc1ccccc1C=NN=Cc1ccccc1O	-11%	-11%	-24%	17	-17%	-4%
O=C(CSc1nccn1Cc1ccc(F)cc1)NCc1ccc(F)cc1	-6%	5%	?	/	?	/
COc1ccccc1-c1ccc(C(=O)NCCN2CCOCC2)c(N2CCN(c3ccccc3F)CC2)n1	/	/	-24%	/	3%[9.04 µM]	/
CC(C)CNc1ncnc2onc(-c3ccc(Cl)cc3)c12	0%	4%	-25%	/	-27%	/
Cc1ccc(NC(=O)COc2ccc(/C=C3/SC(=Nc4ccccc4)N(Cc4cccnc4)C3=O)cc2)cc1	2%	-5%	6.5µM*	-2	5.2µM*	0%
c1ccc(-c2ccc(Oc3cc(N4CCOCC4)nc(-c4ccccc4)n3)cc2)cc1	-15%	12%	?	0	?	-11%
O=C(Nc1cccc(Cl)c1)c1ccc2nc(Cc3ccccc3)oc2c1	-47%	?	21µM*	/	21µM*	/
SMILES	HepG2 viability	TGFb SMAD3 inh	DT40 TDP1 no CPT	IL1B secr inh	DT40 TDP1 CPT	S-ASM inh
COc1ccc(OC)c(NC(=O)CN(C)S(=O)(=O)c2ccc3[nH]c4c(c3c2)CCCC4)c1	-32%	?	21µM*	/	18µM*	/
CCN(CC)CCN(C(=O)c1cc2c(ccc3ccccc32)oc1=O)c1nc2cc3c(cc2s1)OCCO3	-84%	13µM*	21µM*	-61*	18µM*	253%
C[C@H]1CN=C(N(C)C)N1CCCC1CCCCC1	0%	4%	16µM*	-9	21µM*	3%
O=C1CC(=C(c2ccccc2)c2ccccc2)C(=O)N1CCCCN1CCN(c2cccc(Cl)c2)CC1	-19%	?	18µM*	?	15µM*	-13%
O=C(Nc1ccc(N2CCOCC2)cc1Cl)C1CCN(C(=O)OCc2ccccc2)CC1	-16%	-19%	16µM*	0	?	-3%
Cc1cc(C)cc(C(=O)Nc2ccc(-c3cn4cccnc4n3)cc2)c1	-34%	?	9.2µM*	/	?	/
C=CCN(C(=O)CSC1=NC(=O)CN1C(C)=O)c1nc(C)c(-c2ccccc2)s1	-14%	13µM*	18µM*	-89*	?	-1%
CCn1c(=O)cc(SCC(=O)Nc2cccc(C)n2)c2ccccc21	-4%	18%	?	-24	?	-3%
CC(=O)N(c1ccccc1)c1nc(/C=C/C(=O)O)cs1	-11%	-15%	-13%	1	-19%	9%
O=C(NCCCN1CCOCC1)c1cc(-c2ccc(F)cc2)nc2ccccc12	5%	2%	-26%	-27	?	-2%
CCOc1ccccc1NC(=S)N(Cc1cc2ccc(C)cc2[nH]c1=O)CC1CCCN1CC (stereo unspecified)	-44%	?	26µM*	-22	21µM*	5%
CC1=NN(c2ccccc2)C(=O)/C1=C/c1c(O)n(-c2ccc(F)c(Cl)c2)[nH]c1=O	-42%	-20%	-1%	-8	1%	-17%
CCc1nn2c(=O)cc(COC(=O)c3ccc(NC(=O)COc4ccc(C)cc4)cc3)nc2s1	0%	13%	16µM*	/	?	/
Cc1cc(N/N=C/c2ccccc2O)nc(N2CCOCC2)n1	-29%	13%	?	?	-27%	285%
